Laboratory results as given in PubChem BioAssay.

test: binders of probe aFGF2 on microarray, primary screen, stem cell growth factor project, biochemical, small-molecule microarray, fluorescence 635/667 (AID 1067); details: higher = more signal;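 also: measures binding of biotinylated aFGF2 protein to printed compounds on slides; z-score merges feature fluorescence and signal-to-noise across triplicate slides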

Row | SMILES | composite z-score
1 | C=C(COC)/C(=C/C[C@@H](OC(C)=O)c1cccc(OCCO)c1)c1cc(C(=O)OC)ccc1OC | -0.103
2 | O=C/C=C/c1ccccc1Cl | -0.093
3 | Cc1ccc(S(=O)(=O)c2cc3oc2CC[C@@H](CO)NC(=O)N(C)Cc2cn(nn2)C[C@H](Cc2ccccc2)NC3=O)cc1 | -0.0538
4 | O=C1O[C@H](c2ccccc2)[C@H](c2ccccc2)N2[C@H]1[C@@H](C(=O)Nc1nc3ccccc3s1)[C@]1(C(=O)Nc3ccc(C#CC4=CCCCC4)cc31)[C@H]2c1ccccc1OCCO | 0.0075
5 | C=CCC1=C[C@H]2[C@H]([C@@H]3C=C[C@]2(CC=C)C(=O)[C@]32CO2)[C@@]2(CO2)C1=O | -0.034
6 | CC(C)N1CC=CC23O[C@@H]4/C=C\CCCOC(=O)C4[C@H]2C(=O)N(CCO)[C@@H]3C1=O (some centres undefined) | -0.156
7 | C=CCC(OC(C)=O)[C@@H]1[C@@H](N(Cc2cc3ccccc3o2)C(=O)Cc2ccc(F)cc2)c2cc(OCCCO)ccc2N1C(=O)c1ccc(-c2ccccc2)cc1 (some centres undefined) | -0.116
8 | C=CCc1cccc([C@H]2N[C@H](C(=O)O)CC[C@@H]2C)c1 | -0.221
9 | CCOC(=O)C[C@H]1[C@H](OC(=O)Cc2ccc3c(c2)OCO3)[C@@H](NC(=O)c2ccc3ccccc3c2)c2cc(OCCCO)ccc2N1C(=O)Cc1ccc(OC)cc1 | -0.0239

test: binders of probe aFGF10 on microarray, primary screen, stem cell growth factor project, biochemical, small-molecule microarray, fluorescence 635/667 (AID 1071); details: higher = more signal;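 also: score merges 667 nm spot intensity and signal to noise from triplicate slides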

Row | SMILES | composite z-score
10 | Cc1ccc(S(=O)(=O)N2[C@@H](c3ccccc3)C(C(=O)O)=CC[C@H]2c2ccccc2)cc1 | 0.693
11 | CC[C@H]1C2=C3C(CC[C@H]4C(OC)OC[C@](C)([C@@H]34)N(C(=O)OC(C)(C)C)C2)C(CO)C1CO (some centres undefined) | 0.366
12 | C=CCN1C(=O)[C@@]2(O[C@@H](CCn3cc([C@H](O)c4ccccc4)nn3)[C@H]([Si](C)(C)c3ccc(OC)cc3)[C@H]2C)c2cc(N3CCOC3=O)ccc21 | 0.105
13 | CO[C@@H]1COC(=O)CC=C[C@@H](C)[C@H](OC)COC(=O)CC=C[C@H]1C | -0.228
14 | CCCC[C@H]1OB(O)C[C@H]2C1=C(COC)C[C@H]1C(=O)N(Cc3ccccc3)C(=O)[C@H]12 | 0.3
15 | C=CC[C@@]1(C(=O)N2CCOCC2)N=C(c2ccc(OCCCO)cc2)O[C@@H]1c1ccccc1 | 0.351
16 | COc1ccc([Si](C)(C)[C@@H]2[C@@H](CCO)O[C@]3(C(=O)N(Cc4ccc(NC(=O)[C@H](C)O)cc4)c4ccccc43)[C@H]2C)cc1 | 0.585
17 | COc1ccc([Si](C)(C)[C@H]2[C@H](CC(=O)N(CCO)Cc3ccccc3)O[C@@]3(C(=O)N(C)c4ccccc43)[C@@H]2C)cc1 | 0.877
18 | NC(=O)[C@H]1[C@@H]2C(=O)O[C@@H](c3ccccc3)[C@@H](c3ccccc3)N2[C@@H](c2ccc(O)cc2)[C@]12C(=O)Nc1ccc(C#CCCO)cc12 | -0.861
19 | CO[C@H]1O[C@H](CO)[C@@H](OC(=O)Nc2ccc3c(c2)OCO3)[C@H](OC(=O)Nc2ccccc2)[C@@H]1OC(=O)Nc1ccccc1 | 0.949
20 | CC(C)(C)OC(=O)CC[C@@]1(C(=O)NCc2ccccc2)N=C(c2ccc(OCCCO)cc2)O[C@@H]1c1ccccc1 | 0.0922
21 | C[C@@H]1CC[C@H]2C(=O)N3CCC[C@H]3C(=O)N2[C@H]1c1ccc(Br)cc1 | -0.121
22 | C=CCNC(=O)[C@H]1[C@@H]2C(=O)O[C@@H](c3ccccc3)[C@@H](c3ccccc3)N2[C@@H](c2ccc(O)cc2)[C@]12C(=O)Nc1ccc(C#CCNC(N)=O)cc12 | -0.608
23 | O=C(NCc1ccccc1)[C@@]1(Cc2ccccc2)COC(c2ccc(OCCCO)cc2)=N1 | 0.0532
24 | COc1ccc(C(=O)Nc2ccc(CN3C(=O)[C@]4(O[C@H](CCn5cc(CCO)nn5)[C@@H]([Si](C)(C)c5ccc(OC)cc5)[C@@H]4C)c4ccccc43)cc2)cc1 | 1.05
25 | O=C1C2C=CC(C(O)c3ccccc3)N(n3cnnc3)C2C(=O)N1Cc1ccccc1 (centres undefined) | 0.118
26 | O=C1c2ccccc2[C@](Cc2ccccc2I)(C(=O)NCC(F)(F)F)[C@H](c2ccc(CO)cc2)N1Cc1ccccc1C(F)(F)F | 0.22
27 | COCCCNC(=O)[C@@]1(Sc2ccc(C)cc2)CC(=O)N(Cc2cc(C(F)(F)F)cc(C(F)(F)F)c2)[C@@H]1c1ccc(CO)cc1I | -0.811
28 | CC1CC/C=C\[C@H]2OC34C=CCN(Cn5nnc6ccccc65)C(=O)[C@H]3N(C(C)CO)C(=O)[C@@H]4C2C(=O)O1 (some centres undefined) | -0.282
29 | COCCOC(=O)N1C(=O)[C@@]2(c3cc(C#CCNC(N)=O)ccc31)[C@H](C(=O)N1CCCCCCC1)[C@H]1C(=O)O[C@H](c3ccccc3)[C@H](c3ccccc3)N1[C@@H]2c1ccccc1OCCO | 0.452
